Measurements published in the supplement of paper PMC12636033.
± gives the standard deviation of the averaged measurements. The full ranking holds about 33,000 sequences; the median of “E-score (rank enrichment, -0.5 to 0.5)” is about -0.0075, and the highest 2% start at about 0.23. Only a selection was taken, and the highest values are over-represented in it overall.

Test system: WT Max(13-93) synthetic (M65Nle)
Assay: PBM 8-mer E-score (E-score (rank enrichment, -0.5 to 0.5)); higher = stronger preferential binding
Description: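 Protein binding microarray (universal PBM chip covering all 10-mers in fixed probe flanks) with chemically synthesized human Max(13-93) bHLH-LZ analogs (not full-length Max) bearing noncanonical residues (hArg, Tha, Aib, Nle at 65) and aromatic Cys staples. Read-out per 8-mer (and its reverse complement): E-score (rank-based enrichment, -0.5 to 0.5) and Z-score of median probe intensity.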

| Sequence | PBM 8-mer E-score |
| --- | --- |
| CCCTCCTA | 0.0972 ± 0.061 |
| CTGTTGCA | 0.0892 ± 0.013 |
| CACATTTA | 0.143 ± 0.021 |
| ATGTGCAC | 0.29 ± 0.059 |
| TGGGACAA | 0.233 ± 0.12 |
| ATAATTTC | 0.0565 ± 0.03 |
| ATTAAGTA | 0.259 ± 0.051 |
| CATGTCCA | 0.124 ± 0.026 |
| ATGGAACC | -0.166 ± 0.054 |
| GGTGTTTA | -0.0165 ± 0.02 |
| CCTACAAC | 0.126 ± 0.041 |
| AGTTAACA | 0.0439 ± 0.0024 |
| AGGCCCAA | -0.118 ± 0.037 |
| TAGTGCAA | 0.023 ± 0.006 |
| GGTATTTA | 0.0645 ± 0.18 |
| ATTGTCTA | 0.26 ± 0.005 |
| GAAAGTAA | 0.267 ± 0.032 |
| CCTTTAGC | -0.065 ± 0.16 |
| AACACGTC | 0.0692 ± 0.09 |
| ACCAAAGA | 0.003 ± 0.046 |
| ATATAAAT | 0.26 ± 0.013 |
| ATAAAAAT | 0.209 ± 0.032 |
| ATAAATAA | 0.157 ± 0.031 |
| CAAGCATG | 0.24 ± 0.053 |
| ACGTTGTC | 0.232 ± 0.011 |

| Sequence | PBM 8-mer E-score |
| --- | --- |
| CAGACACG | -0.0764 ± 0.14 |
| ACCCACGA | -0.0551 ± 0.047 |
| ATGTGTTG | 0.247 ± 0.035 |
| GTCGGAAA | -0.0618 ± 0.062 |
| CAAACCTA | 0.0613 ± 0.11 |
| AGGGTGTG | 0.0713 ± 0.066 |
| AATATATT | 0.197 ± 0.047 |
| GTGCATGA | 0.265 ± 0.012 |
| AAGTGTTG | 0.2 ± 0.0011 |
| AAGCACGG | 0.0974 ± 0.06 |
| CTTATAGC | -0.0275 ± 0.032 |
| GTAGGTAA | 0.232 ± 0.042 |
| CCGTGCTC | -0.0456 ± 0.034 |
| ACTACACG | 0.139 ± 0.041 |
| CCGACCAG | -0.175 ± 0.0087 |
| GAAATATA | 0.219 ± 0.035 |
| AAGACGAC | 0.0772 ± 0.12 |
| AGGAAAAT | 0.102 ± 0.051 |
| ACATGTCA | 0.204 ± 0.057 |
| CGCGTGCA | 0.285 ± 0.03 |
| GTGGTTTA | 0.179 ± 0.053 |
| TAAGATAA | 0.018 ± 0.049 |
| AGCCCCCC | -0.14 ± 0.14 |
| TCATGCGA | 0.034 ± 0.055 |
| CAATGCGC | 0.0235 ± 0.012 |

| Sequence | PBM 8-mer E-score |
| --- | --- |
| ATAGACAA | 0.1094 ± 0.00018 |
| GGCTACCC | -0.19 ± 0.032 |
| TAAGTTGA | 0.0328 ± 0.044 |
| CGCGGCAA | -0.139 ± 0.079 |
| ATCACGTC | 0.167 ± 0.0029 |
| AGACATCT | 0.0328 ± 0.02 |
| CTGTATGA | 0.012 ± 0.079 |
| ATTGAAAC | 0.117 ± 0.092 |
| TAAAATGA | 0.153 ± 0.019 |
| CACGACCC | -0.0381 ± 0.027 |
| CCGACGTA | -0.103 ± 0.022 |
| TTATAAAA | 0.215 ± 0.03 |
| CGTGTGCA | 0.3 ± 0.047 |
| GCGTGTTA | 0.242 ± 0.043 |
| ATCATCAT | 0.245 ± 0.026 |
| GTAATCAC | -0.0619 ± 0.076 |
| CCTAAGGA | 0.089 ± 0.0031 |
| CATGACAC | 0.29 ± 0.036 |
| GTATGTCA | 0.246 ± 0.028 |
| CTAATGGA | -0.125 ± 0.0031 |
| CATGCACG | 0.186 ± 0.11 |
| ATAGAGTC | -0.13 ± 0.093 |
| ACCATGTG | 0.442 ± 0.0045 |
| AATGCACT | 0.143 ± 0.027 |
| CCACGAGG | 0.365 ± 0.052 |

| Sequence | PBM 8-mer E-score |
| --- | --- |
| ACGAAATG | 0.158 ± 0.068 |
| AACAGTGG | -0.0694 ± 0.089 |
| AGGTGACG | -0.053 ± 0.045 |
| CTAAGGAG | -0.143 ± 0.011 |
| TAATCGAA | 0.0693 ± 0.0042 |
| ATCCCTCC | 0.0287 ± 0.088 |
| CTTTCCTA | 0.0286 ± 0.077 |
| AACCACTT | 0.109 ± 0.14 |
| AAAGACAG | 0.091 ± 0.049 |
| AAACACGT | 0.329 ± 0.093 |
| AAAGGTGT | 0.103 ± 0.015 |
| TCTAACAA | -0.0242 ± 0.029 |
| AAAGATAC | 0.00254 ± 0.17 |
| TATAAAAA | 0.258 ± 0.13 |
| AATTTAGC | 0.121 ± 0.065 |
| CATGTGAC | 0.3772 ± 0.0032 |
| ACAAAGAT | 0.0862 ± 0.049 |
| AAATCACA | 0.163 ± 0.043 |
| TAGGCATA | 0.0815 ± 0.076 |
| CAGCCGGG | -0.216 ± 0.054 |
| GAAAACTC | -0.0313 ± 0.025 |
| AATATGCG | 0.0644 ± 0.011 |
| ACCAATCG | 0.0164 ± 0.0081 |
| CACGGTCG | -0.27 ± 0.0093 |
| GGGCATGA | -0.0171 ± 0.012 |

| Sequence | PBM 8-mer E-score |
| --- | --- |
| AAAAAATA | 0.246 ± 0.022 |
| GCTCTGAC | -0.2596 ± 0.00028 |
| ACAATTGC | 0.129 ± 0.021 |
| AGTGCCCC | -0.0153 ± 0.009 |
| ACGTGACA | 0.366 ± 0.014 |
| TAGTCAAA | 0.14 ± 0.09 |
| CGCAGGCA | -0.131 ± 0.12 |
| TCATCACA | 0.116 ± 0.011 |
| ATTTGTTC | 0.241 ± 0.11 |
| GAGAGCTA | 0.1 ± 0.073 |
| GGAGTGCC | -0.11 ± 0.012 |
| ATATCGGG | 0.19 ± 0.03 |
| AGCCTGGA | -0.148 ± 0.017 |
| ATAATTAA | 0.22 ± 0.13 |
| GCATGCAA | 0.257 ± 0.029 |
| ATTTATTA | 0.152 ± 0.031 |
| ATAAAGCG | 0.106 ± 0.045 |
| CAAATCCA | 0.0485 ± 0.13 |
| ATATTCAT | 0.218 ± 0.056 |
| CTTTTTGC | 0.046 ± 0.063 |
| CGTAGAAA | 0.2 ± 0.024 |
| GGAATAAA | 0.0114 ± 0.13 |
| AAGGGCGT | -0.0104 ± 0.031 |
| AGGGGTCC | -0.221 ± 0.0076 |
| CAACCACG | 0.301 ± 0.041 |

| Sequence | PBM 8-mer E-score |
| --- | --- |
| ATGACAAA | 0.261 ± 0.11 |
| GTATTGAA | 0.119 ± 0.057 |
| CTGACCAA | -0.00243 ± 0.0086 |
| TATGACAA | 0.22 ± 0.013 |
| AGACAACT | 0.0555 ± 0.044 |
| GTATGATA | 0.235 ± 0.0072 |
| AAAGGATG | 0.0585 ± 0.087 |
| AAGCGCGC | 0.0137 ± 0.0014 |
| CTATTACA | 0.14 ± 0.048 |
| AATAATTC | 0.0855 ± 0.084 |
| AGGTAAGA | -0.0352 ± 0.073 |
| GAAAAATA | 0.198 ± 0.08 |
| ACTGCAAT | -0.0126 ± 0.077 |
| TAGAAATA | 0.251 ± 0.07 |
| ACTCGGTA | -0.0471 ± 0.064 |
| ACGTAACC | 0.109 ± 0.1 |
| ATTAGACG | 0.136 ± 0.028 |
| AAGCATGC | 0.312 ± 0.066 |
| GCACACGC | 0.284 ± 0.051 |
| CCGTGGGA | -0.15 ± 0.023 |
| AGGTGTAT | 0.136 ± 0.019 |
| CAGCGAGA | -0.174 ± 0.013 |
| GACGTGGA | -0.0291 ± 0.023 |
| ATGCAGGG | 0.0122 ± 0.03 |
| AGATACAA | 0.126 ± 0.036 |

| Sequence | PBM 8-mer E-score |
| --- | --- |
| AGGTGTTA | 0.0454 ± 0.019 |
| ATCCGTAG | -0.21 ± 0.046 |
| AGATGGCC | -0.092 ± 0.12 |
| ATTCGGGA | -0.128 ± 0.12 |
| GTATGTAA | 0.288 ± 0.0084 |
| AAGCATGA | 0.152 ± 0.064 |
| AGTTATCA | 0.07501 ± 0.00026 |
| CAACATGG | 0.171 ± 0.018 |
| GATAATTA | 0.157 ± 0.17 |
| CACCATTA | -0.0432 ± 0.14 |
| GTCCTAAC | -0.0552 ± 0.13 |
| GACATGTA | 0.273 ± 0.035 |
| ATAATGCA | 0.161 ± 0.072 |
| AGCCCGTC | -0.151 ± 0.071 |
| AAGTGCAT | 0.115 ± 0.097 |
| GGTAAAAA | -0.00424 ± 0.074 |
| GACATAAC | 0.17 ± 0.0081 |
| CTTTTGTA | 0.125 ± 0.051 |
| CTATAAAC | -0.0175 ± 0.061 |
| CCGCCTCA | -0.108 ± 0.14 |
| ATATATGC | 0.0949 ± 0.049 |
| GCCGAAGC | -0.212 ± 0.034 |
